According to PubChem BioAssay AID504913 (The Scripps Research Institute Molecular Screening Center, 2011):
Some of the results follow. A number with no mark means an inactive call. Active and inactive are the calls of the source. Cut-off read from the data, not from the text of the source: active = activation above about 18%; inactive = the rest.

Assay: activation of mu-delta opioid heterodimer signal – cell-based, luminescence, counter-screen for HTR5A agonist project (AID 504913)
Conditions: U2OS counter-screen cells, complementation luminescence, 3 h; at 9.3 µM; hits give high values

| Compound | activation |
| --- | --- |
| CC(=O)COc1ccc2c(-c3ccccc3)cc(=O)oc2c1 | 63.2% (active) |
| CCOc1ccc(NC(=O)Nc2cc(C)on2)cc1 | 0.12% |
| CCCN(CCc1ccccc1)C1CCc2c(O)cccc2C1 (stereo not given) | 11.3% |
| COc1ccc(/C=C(\C#N)c2c[nH]c3ccccc23)cc1 | 6.75% |
| Cc1c(C(=O)OCC(=O)N(CCC#N)c2ccccc2)oc2c1ccc1ccccc12 | 1.04% |
| Cc1oc2c(F)c(F)c(F)c(F)c2c1S(=O)(=O)Nc1cccc(C(F)(F)F)c1 | -0.99% |
| Cc1ccc(CN2CCN(Cc3ccc(OCCO)cc3)CC2CCO)o1 (stereo not given) | -0.37% |
| CNC(=S)N/N=C/c1ccc(OCc2ccccc2)c(Br)c1 | -1.02% |
| COc1c(Cl)cc(C(=O)Nc2ccc(Cl)cn2)cc1Cl | 9.05% |
| COC(=O)c1cc(C(=O)OCC(=O)Nc2cc(C)on2)cc([N+](=O)[O-])c1 | 1.24% |
| CCN(CC(=O)Nc1cccc(S(=O)(=O)N2CCCCC2)c1)Cc1ccccc1 | 4.65% |
| COC(=O)c1cc(S(=O)(=O)N2CCN(c3cc(C)ccc3C)CC2)c[nH]1 | 0.96% |
| CC(NC(=O)c1cc(-c2ccccc2)on1)c1ccccc1 (stereo not given) | 40.1% (active) |
| COc1ccc(C(=O)O/N=C(\N)Cc2ccc(Cl)cc2Cl)cc1OC | 9.9% |
| O=C(OC12CC3CC(CC(C3)C1)C2)c1ccc(NCc2cc(O)ccc2O)cc1 | 8.31% |
| CC1CCN(S(=O)(=O)c2nnc(NC(=O)COc3ccccc3F)s2)CC1 | 3.72% |
| Cc1ccc(-c2csc(SCC(=O)Nc3cc(C)on3)n2)cc1 | 0.69% |
| COc1ccc(-c2ocnc2C(=O)Nc2ccc3c(c2)CCC3)cc1 | -2.69% |
| Cc1ccccc1CN1CCN(CC(=O)NCc2ccccn2)C1=O | 0.64% |
| CCCOc1ccc(C(=O)C(CCC(CNCC)C(=O)c2ccc(OCCC)cc2)CNCC)cc1 (stereo not given) | -0.5% |
| O=C(Nc1ccc(C(=O)N2CCOCC2)cc1)Nc1cccc(C(F)(F)F)c1 | 0.41% |
| CC(C)CC(=O)N/C(N)=N/c1nc2ccccc2s1 | 5.76% |
| COc1ccccc1S(=O)(=O)NCc1ccc(C(=O)N(C)Cc2ccc(F)cc2)cc1 | 3.43% |
| O=C(CNCc1ccco1)Nc1cc(S(=O)(=O)N2CCOCC2)ccc1N1CCCC1 | 3.16% |
| Cc1cccc2sc(N(CCCN(C)C)C(=O)CCS(=O)(=O)c3ccccc3)nc12 | 0.46% |
